Measured values: PubChem BioAssay (NCI)
Compounds without any hit were thinned out: in the full panel of roughly 83,000, 20% have a hit.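 Each cell line was grown in a 96-well plate and treated with one concentration of compound for 48 hours. Values below 10 were considered active.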 Values without a mark were called inactive. Calls of active or inactive are those of the source.

Columns and labels:
Assay in all cases: NCI-60 one-dose screen, 48 h (100 = growth as untreated, 0 = no growth, -100 = all killed)
Conditions in all cases: 10 µM unless noted
DU-145 prostate = tested on: DU-145 prostate
K-562 leukemia = tested on: K-562 leukemia
MALME-3M melanoma = tested on: MALME-3M melanoma
MDA-MB-231 breast = tested on: MDA-MB-231 breast
RXF 393 renal = tested on: RXF 393 renal
SF-268 CNS = tested on: SF-268 CNS
SF-295 CNS = tested on: SF-295 CNS
SF-539 CNS = tested on: SF-539 CNS
UACC-257 melanoma = tested on: UACC-257 melanoma
M14 melanoma = tested on: M14 melanoma
HCT-15 colon = tested on: HCT-15 colon
HT29 colon = tested on: HT29 colon
SNB-75 CNS = tested on: SNB-75 CNS
U251 CNS = tested on: U251 CNS
PC-3 prostate = tested on: PC-3 prostate
UACC-62 melanoma = tested on: UACC-62 melanoma
LOX IMVI melanoma = tested on: LOX IMVI melanoma
SK-MEL-28 melanoma = tested on: SK-MEL-28 melanoma
SK-MEL-5 melanoma = tested on: SK-MEL-5 melanoma

Structure (SMILES) | growth (DU-145 prostate) [%] | growth (K-562 leukemia) | growth (MALME-3M melanoma) | growth (MDA-MB-231 breast) [%] | growth (RXF 393 renal) | growth (SF-268 CNS) [%] | growth (SF-295 CNS) | growth (SF-539 CNS) [%] | growth (UACC-257 melanoma) [%] | growth (M14 melanoma) | growth (HCT-15 colon) [%] | growth (HT29 colon) | growth (SNB-75 CNS) | growth (U251 CNS) [%] | growth (PC-3 prostate) [%] | growth (UACC-62 melanoma) | growth (LOX IMVI melanoma) | growth (SK-MEL-28 melanoma) | growth (SK-MEL-5 melanoma)
O=C(CSc1nnc(-c2ccc(Cl)c(Cl)c2)n1-c1ccccc1)Nc1ccc(C(=O)/C=C/c2ccc(Cl)cc2)cc1 | 98.3 | 81.9% | 94.6% | 86.5 | 92.1% | 92.2 | 98.2% | 97.9 | 77.3 | 82.2% | 92.3 | 85.9% | 69.9% | 84 | 62.5 | 76.7% | 97.5% | 104% | –
O=C(Nc1cccc2c1C(=O)c1cccc(NC(=O)c3ccc(C(=O)Nc4cccc5c4C(=O)c4cccc(NC(=O)c6ccccc6)c4C5=O)cc3)c1C2=O)c1ccccc1 | 115 | 93.5% | 101% | 90.4 | 103% | 109 | 108% | 104 | 95.1 | 113% | 105 | 112% | 89.7% | 101 | 87.7 | 89% | 102% | 103% | 105%
Nc1ncc(-c2ccc3ncnc(N4CCc5cc(F)c(Cl)cc54)c3c2)cc1C=O | 10.1 | 35.5% | -15.5% (active) | 26.4 | -35% (active) | 18.1 | 6.94% (active) | 12.1 | 24.6 | 19% | 26.5 | 16.4% | -38.3% (active) | – | 20.1 | -17.2% (active) | 19.2% | 10.2% | 2.88% (active)
CC(CN)[C@@H]1CC[C@]2(CO)CC[C@]3(C)[C@H](CC[C@@H]4[C@@]5(C)CCC(NCCO)C(C)(C)[C@@H]5CC[C@]43C)[C@@H]12 (stereo partly drawn) | 63.5 | -49.4% (active) | -35.5% (active) | 13.6 | 58.6% | 60.6 | 70.9% | 65.8 | 84.9 | -2.37% (active) | 38.4 | 1.25% (active) | 59.5% | 18.4 | 69.4 | 91.9% | -64.4% (active) | -5.2% (active) | 32.9%
O=C(O)c1cc2ccccc2s1 | 124 | 107% | 130% | 104 | 110% | 107 | 97.8% | 101 | 105 | 110% | 106 | 110% | 97.9% | 95.9 | 96.4 | 107% | 99.6% | 117% | 104%
